Results reported in PubChem BioAssay.
Activity calls are given as the source filed them.

How the values were obtained:
[1] = small molecules captured by biotinylated probe aFSTL3 – biochemical, small-molecule microarray, fluorescence 635/667, stem cell growth factor project, primary screen (AID 1064); conditions: higher = more signal;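 further: measures binding of the biotinylated anti-FSTL3 antibody to printed compounds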
[2] = binders from COS7 lysate, DM2A8 probe, primary screen, torsin A project, cell lysate, small-molecule microarray, fluorescence 635/667 (AID 1065); conditions: higher = more signal, COS7 lysate expressing mutant human TOR1A
[3] = small molecules captured by biotinylated probe aFGF2 – biochemical, small-molecule microarray, fluorescence 635/667, stem cell growth factor project, primary screen (AID 1067); conditions: higher = more signal;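 further: measures binding of biotinylated aFGF2 protein to printed compounds on slides; z-score merges feature fluorescence and signal-to-noise across triplicate slides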
[4] = small molecules captured by biotinylated probe aFGF10 – biochemical, small-molecule microarray, fluorescence 635/667, stem cell growth factor project, primary screen (AID 1071); conditions: higher = more signal;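 further: score merges 667 nm spot intensity and signal to noise from triplicate slides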
[5] = molecular target: Neurogenic locus notch homolog protein 2 (Homo sapiens) (UniProt Q04721); test: small molecules binding Notch2 protein – biochemical, small-molecule microarray, 635 nm fluorescence, stem cell growth factors, primary screen (AID 1073); conditions: higher = more signal
[6] = molecular target: Pro-neuregulin-1, membrane-bound isoform (Homo sapiens) (UniProt Q02297); test: small molecules binding neuregulin-1 protein – biochemical, small-molecule microarray, fluorescence 635/667, psychiatric disease protein project, primary screen (AID 1075); conditions: NRG1 binding, 635 nm fluorescence, higher = more signal;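 further: score combines 667 nm spot fluorescence with signal to noise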
[7] = system: Neuregulin-1 EGF-like domain; test: small molecules binding NRG1 EGF domain – biochemical, small-molecule microarray, 635 nm fluorescence, primary screen (AID 1081); conditions: higher = more signal;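 further: binding of the protein to compounds printed on small-molecule microarray slides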
[8] = FRG1 expression reporter modulators in myotubes – cell-based, C2C12 myotubes, firefly/Renilla luciferase, luminescence, FRG1 inhibition for FSHD, primary screen (AID 1084); conditions: FRG1 promoter luciferase, higher = more signal, called active from +8 up or from −8 down
[9] = small molecules captured by biotinylated probe aFST – biochemical, small-molecule microarray, fluorescence 635/667, stem cell growth factor project, primary screen (AID 1086); conditions: higher = more signal;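 further: score merges 667 nm fluorescence with signal-to-noise of each printed compound spot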
[10] = binders of probe aHhip on microarray, primary screen, stem cell growth factor project, biochemical, small-molecule microarray, fluorescence 635/667 (AID 1087); conditions: higher = more signal;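 further: score merges spot fluorescence at 667nm with spot signal to noise ratio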
[11] = system: PRMT1 (protein arginine N-methyltransferase 1); test: small molecules binding arginine methyltransferase PRMT1 – biochemical, small-molecule microarray, 635 nm fluorescence, primary screen (AID 1088); conditions: higher = more signal;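 further: binding of Prmt1 protein to compounds spotted on small-molecule microarray slides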
[12] = growth effects on S. cerevisiae YJM789 – YJM789 clinical isolate, OD600, 24 h, basal, primary screen (AID 1089); conditions: higher = more signal, called active from +8 up or from −8 down;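 further: growth of clinical yeast isolate S. cerevisiae YJM 789 seeded 1000 cells per well; test concentration not given here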
[13] = S. pombe growth modifiers, basal conditions – strain 972, OD600, 24 h, no modulator, primary screen (AID 1090);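 further: basal condition with compound alone and no growth modifier present; test concentration not given here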; conditions: S. pombe 972 growth, higher = more signal, called active from +8 up or from −8 down
[14] = budding yeast growth modifiers under rapamycin – strain BY4716, OD600, 96 h, primary screen (AID 1091); further: test concentration not given here; conditions: S. cerevisiae BY4716 + rapamycin, higher = more signal, called active from +8 up or from −8 down
[15] = molecular target: Torsin-1A-interacting protein 2 (Homo sapiens) (UniProt Q8NFQ8); test: small molecules binding lysate-expressed LULL1 – cell lysate, human LULL1 lysate, 635/667 nm fluorescence, primary screen (AID 1092); conditions: small-molecule microarray, hLULL1 lysate binding, 635 nm fluorescence; higher = more signal;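 further: probe is lysate of COS7 cells overexpressing human LULL1; score merges per-feature 667 nm fluorescence with signal-to-noise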
[16] = optical density change of DRC41 E. coli – strain DRC41, OD650, 24 h, E. coli filamentation project, primary screen (AID 1093);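 further: MC1000 strain lacking acrAB efflux and sulA so SOS filamentation is blocked; test concentration not given here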; conditions: E. coli DRC41 growth, higher = more signal, called active from +8 up or from −8 down
[17] = probe aLefty2 binding to arrayed compounds – biochemical, biotinylated probe, 635/667 nm fluorescence, primary screen (AID 1094); conditions: small-molecule microarray, higher = more signal;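 further: score merges spot fluorescence near 667 nm with spot signal-to-noise ratio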
[18] = system: Noggin (protein binding on small-molecule microarray); test: small molecules binding Noggin protein – biochemical, 635/667 nm fluorescence, primary screen (AID 1095); conditions: 635 nm fluorescence, higher = more signal;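 further: score merges 667 nm feature fluorescence with signal to noise over triplicate slides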
[19] = molecular target: Neurogenic locus notch homolog protein 3 (Homo sapiens) (UniProt Q9UM47); test: small molecules binding NOTCH3 protein – biochemical, 635/667 nm fluorescence, primary screen (AID 1096); conditions: small-molecule microarray, 635 nm fluorescence, higher = more signal
[20] = probe aEGFR binding to arrayed compounds – biochemical, biotinylated probe, 635/667 nm fluorescence, primary screen (AID 1097); conditions: small-molecule microarray, higher = more signal;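 further: probe is a biotinylated anti-EGFR antibody binding compounds printed on slides; score combines fluorescence near 667 nm and signal to noise of each spot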

Sequence of Neurogenic locus notch homolog protein 3 (Homo sapiens) (Q9UM47 whole entry, looked up): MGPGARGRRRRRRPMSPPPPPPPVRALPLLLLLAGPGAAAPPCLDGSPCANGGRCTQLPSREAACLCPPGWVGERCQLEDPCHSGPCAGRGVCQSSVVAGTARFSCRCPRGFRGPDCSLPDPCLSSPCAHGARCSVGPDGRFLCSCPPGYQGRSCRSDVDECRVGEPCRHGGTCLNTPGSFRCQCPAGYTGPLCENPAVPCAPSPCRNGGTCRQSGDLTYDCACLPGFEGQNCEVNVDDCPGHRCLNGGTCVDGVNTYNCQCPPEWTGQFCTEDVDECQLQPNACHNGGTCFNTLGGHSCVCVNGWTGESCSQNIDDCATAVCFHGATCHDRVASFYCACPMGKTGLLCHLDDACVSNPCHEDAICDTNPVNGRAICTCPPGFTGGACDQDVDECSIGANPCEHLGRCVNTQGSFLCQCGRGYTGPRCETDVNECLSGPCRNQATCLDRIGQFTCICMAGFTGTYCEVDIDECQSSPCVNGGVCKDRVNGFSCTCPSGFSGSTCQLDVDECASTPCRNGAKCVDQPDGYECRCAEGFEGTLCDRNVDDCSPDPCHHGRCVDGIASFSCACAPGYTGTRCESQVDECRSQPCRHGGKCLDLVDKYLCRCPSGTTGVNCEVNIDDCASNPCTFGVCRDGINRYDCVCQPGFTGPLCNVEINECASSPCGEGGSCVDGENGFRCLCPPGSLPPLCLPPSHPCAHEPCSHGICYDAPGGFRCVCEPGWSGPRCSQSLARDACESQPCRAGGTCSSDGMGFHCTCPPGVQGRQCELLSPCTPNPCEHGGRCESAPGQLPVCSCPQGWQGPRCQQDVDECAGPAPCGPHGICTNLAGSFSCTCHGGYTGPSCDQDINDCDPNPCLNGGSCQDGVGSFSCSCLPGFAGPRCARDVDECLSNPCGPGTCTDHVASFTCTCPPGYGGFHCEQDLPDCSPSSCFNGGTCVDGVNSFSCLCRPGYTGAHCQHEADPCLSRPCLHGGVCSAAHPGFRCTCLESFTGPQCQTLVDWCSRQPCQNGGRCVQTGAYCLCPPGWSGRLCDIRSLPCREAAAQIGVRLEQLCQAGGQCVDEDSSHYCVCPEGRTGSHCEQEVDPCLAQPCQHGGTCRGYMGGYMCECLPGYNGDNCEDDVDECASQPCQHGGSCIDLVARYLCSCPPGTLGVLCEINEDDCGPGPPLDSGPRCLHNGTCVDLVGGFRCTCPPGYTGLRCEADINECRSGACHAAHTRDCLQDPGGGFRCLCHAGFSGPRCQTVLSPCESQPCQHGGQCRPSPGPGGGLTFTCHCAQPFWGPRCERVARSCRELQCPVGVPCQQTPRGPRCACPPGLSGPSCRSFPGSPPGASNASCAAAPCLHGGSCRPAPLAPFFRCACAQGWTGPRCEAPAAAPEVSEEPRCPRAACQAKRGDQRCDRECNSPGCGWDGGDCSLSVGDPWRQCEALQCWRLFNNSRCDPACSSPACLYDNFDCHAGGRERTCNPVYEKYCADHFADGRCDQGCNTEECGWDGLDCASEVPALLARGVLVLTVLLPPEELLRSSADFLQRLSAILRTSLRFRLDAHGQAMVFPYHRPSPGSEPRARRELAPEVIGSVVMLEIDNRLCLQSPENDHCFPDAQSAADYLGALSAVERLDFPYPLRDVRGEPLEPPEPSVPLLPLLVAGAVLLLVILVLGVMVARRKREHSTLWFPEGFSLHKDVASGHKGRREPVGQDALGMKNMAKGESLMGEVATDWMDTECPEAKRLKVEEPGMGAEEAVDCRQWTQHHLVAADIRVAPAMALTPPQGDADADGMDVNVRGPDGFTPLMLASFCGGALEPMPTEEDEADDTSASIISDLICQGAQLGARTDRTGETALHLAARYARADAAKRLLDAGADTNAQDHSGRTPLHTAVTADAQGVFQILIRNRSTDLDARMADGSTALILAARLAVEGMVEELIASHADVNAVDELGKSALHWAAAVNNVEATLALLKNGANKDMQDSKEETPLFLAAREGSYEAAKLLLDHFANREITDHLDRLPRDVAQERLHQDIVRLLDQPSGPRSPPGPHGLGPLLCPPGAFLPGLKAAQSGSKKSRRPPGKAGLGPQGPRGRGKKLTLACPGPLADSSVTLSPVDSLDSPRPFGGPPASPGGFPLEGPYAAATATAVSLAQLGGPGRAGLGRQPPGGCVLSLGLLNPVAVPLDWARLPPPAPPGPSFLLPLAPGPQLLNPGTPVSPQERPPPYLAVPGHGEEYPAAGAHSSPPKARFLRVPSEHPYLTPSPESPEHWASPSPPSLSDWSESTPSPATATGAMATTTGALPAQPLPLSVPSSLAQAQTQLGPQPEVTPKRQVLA
Sequence of Pro-neuregulin-1, membrane-bound isoform (Homo sapiens) (Q02297 whole entry, looked up, the tested form may be a part, canonical isoform): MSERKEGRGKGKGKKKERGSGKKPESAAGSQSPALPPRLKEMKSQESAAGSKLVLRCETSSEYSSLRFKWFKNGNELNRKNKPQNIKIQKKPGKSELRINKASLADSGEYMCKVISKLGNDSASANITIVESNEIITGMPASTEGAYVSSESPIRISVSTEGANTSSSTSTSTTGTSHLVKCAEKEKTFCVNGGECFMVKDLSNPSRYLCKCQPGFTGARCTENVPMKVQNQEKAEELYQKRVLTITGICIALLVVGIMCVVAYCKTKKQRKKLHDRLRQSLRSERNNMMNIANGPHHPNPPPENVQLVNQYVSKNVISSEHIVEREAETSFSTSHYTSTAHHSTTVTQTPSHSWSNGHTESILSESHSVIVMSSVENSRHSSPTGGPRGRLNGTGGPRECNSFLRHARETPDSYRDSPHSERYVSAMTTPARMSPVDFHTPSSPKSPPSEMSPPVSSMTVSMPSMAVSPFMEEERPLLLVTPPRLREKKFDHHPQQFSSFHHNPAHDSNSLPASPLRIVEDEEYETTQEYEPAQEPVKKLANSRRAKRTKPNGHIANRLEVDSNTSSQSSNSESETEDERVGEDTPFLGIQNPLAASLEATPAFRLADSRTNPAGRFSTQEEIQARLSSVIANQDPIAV
Sequence of Torsin-1A-interacting protein 2 (Homo sapiens) (Q8NFQ8 whole entry, looked up): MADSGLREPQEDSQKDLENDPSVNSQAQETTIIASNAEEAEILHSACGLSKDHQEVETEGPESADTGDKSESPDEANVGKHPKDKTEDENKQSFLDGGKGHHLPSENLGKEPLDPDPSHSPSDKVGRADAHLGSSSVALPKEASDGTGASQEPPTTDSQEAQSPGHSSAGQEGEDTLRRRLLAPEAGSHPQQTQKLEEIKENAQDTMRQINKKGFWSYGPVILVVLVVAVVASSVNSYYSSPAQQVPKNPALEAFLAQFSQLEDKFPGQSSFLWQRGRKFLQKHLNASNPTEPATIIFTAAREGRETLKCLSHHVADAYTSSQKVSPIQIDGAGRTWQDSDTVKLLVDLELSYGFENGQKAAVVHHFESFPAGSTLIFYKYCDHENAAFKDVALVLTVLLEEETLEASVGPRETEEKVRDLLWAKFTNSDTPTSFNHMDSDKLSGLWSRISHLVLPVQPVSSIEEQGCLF

Row | Compound | composite z-score [1] | composite z-score [2] | composite z-score [3] | composite z-score [4] | composite z-score [5] | composite z-score [6] | composite z-score [7] | z-score [8] | composite z-score [9] | composite z-score [10] | composite z-score [11] | z-score [12] | z-score [13] | z-score [14] | composite z-score [15] | z-score [16] | composite z-score [17] | composite z-score [18] | composite z-score [19] | composite z-score [20]
1 | O=C1N(Cc2ccccc2)c2ccccc2[C@H]2OC(c3ccc(OCCCO)cc3)=N[C@@]12Cc1ccccc1 | 0.85 | 0.205 | 0.202 | 0.862 | 0.45 | 0.924 | 1.3 | -1.69 (inactive) | 1.03 | 0.115 | 1.54 | -0.915 (inactive) | -0.469 (inactive) | 6.52 (inactive) | 2.58 | -0.905 (inactive) | -0.0058 | 1.54 | 1.1 | -0.0525
2 | COC(=O)[C@@]1(CCS(=O)(=O)c2ccccc2)N=C(c2ccc(OCCCO)cc2)O[C@H]1c1ccccc1N=[N+]=[N-] | -0.0367 | 0.35 | -0.051 | 0.207 | 1.05 | 0.573 | 1.21 | -2.34 (inactive) | 0.252 | -0.0346 | 1.56 | 0.349 (inactive) | -0.238 (inactive) | 34.6 (active) | 3.29 | 0.96 (inactive) | -0.0341 | 0.492 | 1.09 | -0.0968
3 | C=CCC(OC(C)=O)[C@@H]1[C@@H](N(Cc2ccc(-c3cccc(C(F)(F)F)c3)o2)C(=O)Cc2ccc(OC)cc2)c2cc(OCCCO)ccc2N1C(=O)c1ccc2ccccc2n1 (stereo not given in full) | 0.0523 | -0.0913 | -0.0922 | 0.745 | -0.485 | -0.249 | -0.433 | 0.312 (inactive) | 0.364 | -0.16 | -0.538 | 0.195 (inactive) | 0.153 (inactive) | -0.44 (inactive) | 0.806 | -0.555 (inactive) | -0.0998 | -0.306 | -0.412 | -0.0828
4 | O=C1C2C=CC(C(O)c3cccs3)N(Nc3ccccc3)C2C(=O)N1c1ccccc1 (stereo not given) | 0.629 | -0.0855 | -0.0459 | 0.0873 | 0.878 | 0.97 | 0.964 | -1.49 (inactive) | 0.35 | -0.0237 | -0.435 | 0.521 (inactive) | -0.175 (inactive) | 0.231 (inactive) | 3.11 | 0.0249 (inactive) | -0.0329 | -0.448 | 0.365 | -0.0583
5 | N#Cc1ccc(C(O)C2C=CC3C(=O)N(c4ccccc4)C(=O)C3N2Nc2ccc([N+](=O)[O-])cc2)cc1 (stereo not given) | 0.561 | 0.31 | 0.139 | 0.863 | 1.58 | 1.77 | 1.28 | 0.498 (inactive) | 1.02 | -0.175 | 1.51 | -0.107 (inactive) | 0.602 (inactive) | 2.45 (inactive) | 3.13 | -0.684 (inactive) | 0.0913 | -0.463 | 1.09 | 0.0522
